Screens: PubChem, National Center for Advancing Translational Sciences (NCATS)
RORgamma inh – inhibitors of mouse ROR gamma transcriptional activity; P51450; Drosophila S2 Gal4-RORgamma UAS-luciferase reporter, 20 h; Potency, µM (highest dose often 53.6 µM), without a hit: at the highest dose activity change, negative = inhibition, actives largely listed as inhibitors; actives 5.4% (n = 310,000); further: nearly all actives have a fitted effect of over 60% in size
Target sequence (P51450 whole entry, looked up, the tested form may be a part): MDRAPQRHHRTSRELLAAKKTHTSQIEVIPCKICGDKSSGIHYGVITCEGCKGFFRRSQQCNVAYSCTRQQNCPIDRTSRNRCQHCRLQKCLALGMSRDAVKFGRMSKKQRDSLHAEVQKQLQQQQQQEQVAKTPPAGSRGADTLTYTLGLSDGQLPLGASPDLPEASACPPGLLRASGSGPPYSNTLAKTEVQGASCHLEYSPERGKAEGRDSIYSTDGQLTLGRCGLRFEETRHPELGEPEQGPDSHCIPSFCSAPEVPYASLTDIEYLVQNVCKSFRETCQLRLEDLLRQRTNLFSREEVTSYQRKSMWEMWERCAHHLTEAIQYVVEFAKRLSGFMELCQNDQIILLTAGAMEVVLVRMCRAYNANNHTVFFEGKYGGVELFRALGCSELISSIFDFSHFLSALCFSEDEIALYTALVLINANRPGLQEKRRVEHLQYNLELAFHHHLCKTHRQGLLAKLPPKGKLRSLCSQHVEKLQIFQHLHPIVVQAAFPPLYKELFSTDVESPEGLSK
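In this cell-based reporter format, copper sulfate (700 uM final) drives Gal4–ROR gamma fusion expression from a metallothionein promoter in Drosophila Schneider cells; compounds preincubated 1 hr, reporter read after 20 hr at ambient temperature.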
TDP1 cell noCPT – qHTS for Inhibitors of human tyrosyl-DNA phosphodiesterase 1 (TDP1): qHTS in cells in absence of CPT; DT40 Tdp1-/- hTDP1 cells, no CPT, ATP luminescence, 48 h; Potency, µM (titrated, usually from 46.2 µM), for the others: top-dose activity change, negative = growth inhibition, hits mostly inhibitors; actives 15% (n = 420,000); AID 686978, 2013; further: nearly all actives have a fitted effect of over 55% in size
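No-CPT arm: Tdp1-/-;hTDP1 DT40 cells (400/well) plus compounds, incubated ≥48 hr at 37 °C. Readout CellTiter-Glo luminescence.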
TDP1 cell CPT – growth inhibition of DT40 Tdp1-/-;hTDP1 cells with camptothecin (screen for TDP1 inhibitors); actives 12% (n = 420,000); Potency, µM (top dose mostly 46.2 µM), inactives show at the highest dose activity change, negative = growth inhibition, usual class: inhibitors; chicken DT40 Tdp1-/-;hTDP1 cells + 20 nM CPT, ATP luminescence, 48 h; further: nearly all actives have a fitted effect of over 55% in size
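Chicken DT40 Tdp1-/- cells stably complemented with human TDP1 were seeded at 400 cells/well in medium containing 20 nM camptothecin, exposed to pin-transferred compounds, and grown at 37 °C for at least 48 hr. Viability was read as ATP luminescence.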
TDP1 inh – inhibitors of human tyrosyl-DNA phosphodiesterase TDP1 | Q9NUW8 | recombinant TDP1, AlphaScreen DNA substrate cleavage | Potency, µM (doses to about 130 µM), for inactives: top-dose activity change, negative = inhibition, hits mostly inhibitors | actives 0.28% (n = 350,000) | AID 485290; further: nearly all actives have a fitted effect of over 40% in size
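Signal: AlphaScreen proximity between streptavidin donor and anti-FITC acceptor beads on intact substrate. Reaction: Tdp1 1 nM, substrate 15 nM final, 5 min RT after 15 min compound preincubation.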
Gal4-VP16 FLuc – inhibits Gal4-VP16 luciferase reporter, ROR gamma counter-screen; Drosophila S2 Gal4-VP16 UAS-luciferase, luminescence, 20 h; Potency, µM (highest dose often 53.6 µM), inactives show at the top dose activity, negative = inhibition, most hits filed as inhibitors; actives 3.5% (n = 310,000); AID 2546;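 further: Gal4-VP16 expression switched on by copper sulfate through the metallothionein promoter; nearly all actives have a fitted effect of over 50% in size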
Starred values were filed as active, the others as inactive; u = inconclusive; x = no result shown; [ ] = dose if it differs, or a comment. Hits are enriched below; roughly 19% of the tested compounds scored in any of these assays. The call rests on the fitted dose curve; in most records, active means well fitted curve in the direction sought with a large enough effect; inconclusive means small, poorly fitted or top-dose-only effect, or another doubt; inactive means no such curve, though single readings can be large; an effect the other way counts as inactive or inconclusive. On the % scale 0 is the no-effect control and ±100 the full control effect; potency means the concentration at half of the fitted maximal effect.

SMILES | RORgamma inh | TDP1 cell noCPT | TDP1 cell CPT | TDP1 inh | Gal4-VP16 FLuc
COC(=O)c1cnc(NNS(=O)(=O)c2ccc(C(F)(F)F)cc2)nc1C(F)(F)F | -38% | -27% | 0% | 2% | -20%
COc1ccc(Cc2c(C(C)(C)C)nc3ccc(C)cn23)c(C)c1 | x | 13µM* | 15µM* | x | x
O=C(Nc1cccc(C(F)(F)F)c1)C1Cc2c(-c3ccco3)ccnc2O1 (centres undefined) | x | u | 16µM* | x | x
CC(=O)N1CCCc2cc(S(=O)(=O)NCc3ccc(C)cc3)ccc21 | -10% | 13µM* | u | 2% | -6%
Cc1cc(N2C(=O)C(O)=C(C(=O)c3ccc(C)o3)C2c2cccc(Oc3ccccc3)c2)no1 (centres undefined) | u | 23µM* | u | 8% | -11%
CCCCCn1c(Sc2ncccn2)nc2c1c(=O)[nH]c(=O)n2C | -24% | u | -4% | 0% | 14%
O=C(C[n+]1ccc2ccccc2c1)c1ccc(O)c(O)c1 | x | -24% | -4% | x | x
CC1CCc2nc(/C(C#N)=C/c3cccnc3)sc2C1 (centres undefined) | -11% | u | 21µM* | 2% | 11%
COc1ccc(C(=O)c2oc3ccccc3c2NC(=O)c2cccc(OC)c2)cc1 | x | -3% | -14% | 5%[12.3 µM] | x
Cc1ccc(CN2C(=O)C(CC(C)C)Nc3ncnc(N4CCN(c5ccccn5)CC4)c32)cc1 (centres undefined) | x | 18µM* | u | x | x
CCCCCn1c(CCCNC(=O)CC)nc2ccccc21 | u | 16µM* | 21µM* | 3% | -6%
Cc1ccc2c(CSc3nnc4ccccn34)cc(=O)oc2c1C | 1% | 5% | -19% | 3% | -6%
CC(C)c1cc(-c2n[nH]c(=S)n2Cc2ccccc2)cs1 | 0.56µM* | u | -6% | 14% | u
CCOc1ccc2[nH]c(=O)c(C(c3nnnn3CC3CCCO3)N3CCc4ccccc4C3)cc2c1 (centres undefined) | 13% | 23µM* | 16µM* | 0% | -2%
NC(=O)COC(=O)CCCc1c[nH]c2ccccc12 | -9% | -7% | -11% | 0% | -4%
COc1ccc(C(=O)O)c(O)c1 | x | -14% | 2% | x | x
O=C(C(Cl)c1ccccc1)N1CCCC1 (centres undefined) | -28% | u | u | 11% | 2%
COc1cc(CNn2cn[nH]c2=S)cc(Cl)c1OCc1ccc(F)cc1 | 7.1µM* | -76% | u | 3% | 4µM*
Cc1ccc(CCNC(=O)c2c3c(nc4ccccc24)C(=O)N(C2CCCCC2)C3)cc1 | x | 10µM* | 21µM* | 6% | x
CCOC(=O)CC1CCCCN1C(=O)c1ccc2oc(CCc3ccccc3)nc2c1 (centres undefined) | u | 15µM* | 21µM* | 4% | 1%
CSc1cccc(NC(=O)CNC(=O)c2ccc3c(c2)OCO3)c1 | x | -7% | -23% | x | x
CN(C)c1ccc(-c2cccc3nccn23)cc1 | x | 15µM* | u | x | x
COc1cc(C(O)c2nc(-c3cccc(C(C)C)c3)cs2)ccc1F (centres undefined) | x | 18µM* | u | x | x
Cc1ccc(S(=O)(=O)Oc2ccccc2-c2ccccc2)cc1 | x | 13µM* | 16µM* | x | x
CCCc1cc2c(OC(=O)CC)c(-c3ccc(C(=O)OCC)o3)c(=O)oc2cc1OC | u | u | u | 0% | -19%
SMILES | RORgamma inh | TDP1 cell noCPT | TDP1 cell CPT | TDP1 inh | Gal4-VP16 FLuc
Cc1ccc(S(=O)(=O)N2CCCN(c3nc(-c4cccs4)nc4ccccc34)CC2)cc1 | x | u | 13µM* | x | x
CCOC(=O)C1CCCN(CC(=O)Nc2cc(C)cc(C)c2)C1 (centres undefined) | -14% | 6% | -5% | 5% | -5%
CCNC(=O)C1(C)CCN1C(=O)Cc1ccc(C(C)C)cc1 (centres undefined) | x | -29% | u | x | x
Cc1oc2cc(O)ccc2c(=O)c1Oc1ccccc1Br | u | u | -9% | -3% | 0%
O=C(COc1ccc2ccccc2c1)N1CCN(C(=O)c2cccnc2)CC1 | 1% | -17% | -11% | 6% | -8%
CN(C)c1ccc(CC(=O)c2nc3ccccc3s2)cc1 | 12%[10 µM] | u | 16µM* | -1% | -1%
O=C(CNS(=O)(=O)c1ccc(Cl)cc1)NC1CCCCC1 | x | 11% | 0% | 0% | x
CC(C)c1ccccc1NC(=S)N1CCN(Cc2ccc3c(c2)OCO3)CC1 | 11µM* | 2% | 20% | -5% | u
COc1ccccc1NC(=O)NCC1(N(C)C)CCCCC1 | -3% | -19% | 12% | x | -1%
COC(=O)c1sc(NC(=S)NC(=O)c2ccccc2C)nc1C | 6.3µM* | u | 2% | 5% | 16µM*
O=C(Cc1ccc(OCC2CCCCC2)cc1)NO | x | 11µM* | 10µM* | x | x
CCN(CC)S(=O)(=O)c1ccc(Cl)c(C(=O)NC2CCN(Cc3ccccc3)CC2)c1 | 30% | 13µM* | 16µM* | x | -18%
CC(C)N(Cc1nccn1C)C(=O)c1ccc2oc(CCCc3ccccc3)nc2c1 | -22% | 23µM* | 18µM* | 10% | -6%
O=C1CCCN1CCCNC(=S)Nc1ccc(Nc2ccccc2)cc1 | 12% | -7% | -4% | x | u
CCOc1ccccc1NC(=O)C1CCCN(S(=O)(=O)c2c(C)[nH]c(=O)[nH]c2=O)C1 (centres undefined) | 19% | 3% | 3% | 1% | 2%
CCN1CCC(N(Cc2ccc3c(c2)OCO3)C(=O)Nc2cccc(C)c2C)CC1 | x | u | u | 6% | x
Cn1cccc1C(=O)NC(=O)COC(=O)CNC(=O)c1ccc(Cl)cc1Cl | -2% | -17% | 2% | 3% | -6%
Cc1cc(C)cc(NC(=O)COC(=O)CCC2CCCC2)c1 | x | 3% | 0% | -14% | x
CNS(=O)(=O)c1cn(CC(=O)Nc2ccc(OC)cc2OC)cc1S(=O)(=O)NC | x | -7% | -13% | 6% | x
Cc1ccc2cc(C(c3nnnn3CC3CCCO3)N3CCc4ccccc4C3)c(=O)[nH]c2c1 (centres undefined) | u | u | -29% | 5% | 10%
COc1ccc(Br)cc1C(=O)Nc1ccccc1-c1ccccc1 | 2% | 29µM* | u | -7% | -9%
CN(CC(=O)Nc1ccc(F)cc1)C(=O)COC(=O)CN1C(=O)NC2(CCCC2)C1=O | 10% | -9% | 0% | 1% | -1%
COc1ccc(C2C(C#N)=C(N)SC(N)=C2C#N)cc1OC | 9% | -8% | 4% | 11% | 0%
